Compounds without any hit were thinned out: in the full panel of roughly 83,000, 20% have a hit.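 Assay: single dose, 48 h. Readout: percent growth (0 = no net growth; negative = cell death). Active: <10.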 Values without a mark were called inactive. The source made the active and inactive calls.

Assay in all cases: NCI-60 one-dose screen, 48 h (100 = growth as untreated, 0 = no growth, -100 = all killed)
Conditions in all cases: 10 µM unless noted

The subject of assay [1] is RPMI-8226 leukemia.
Assay [2] relates to OVCAR-8 ovarian.
Assay [3] deals with OVCAR-5 ovarian.
Assay [4] has as its system OVCAR-4 ovarian.
Assay [5] deals with SK-OV-3 ovarian.
Assay [6] relates to IGROV1 ovarian.
Assay [7] deals with OVCAR-3 ovarian.
For assay [8], the system named is HS 578T breast.
In assay [9] the test system is NCI/ADR-RES ovarian.
Assay [10] relates to T-47D breast.
Assay [11] deals with BT-549 breast.
Assay [12] relates to MDA-MB-435 melanoma.
In assay [13] the test system is SW-620 colon.
In assay [14] the test system is MCF7 breast.
For assay [15], the system named is HCT-116 colon.
The subject of assay [16] is HCC-2998 colon.
Assay [17] has as its system KM12 colon.

With `CN(C)c1ccc2[nH]c3c(C(N)=O)cc(=O)c(=O)c=3oc2c1`, the growth in assay [1] is 5% (active); in assay [2] it was 25.4%; in assay [3] it was 89%; in [4] it was 49.1%; in assay [5], 82%; in [6] it was 32.5%. The growth was -9.97% (active) in [7]; 20.4% in assay [8]; 58.1% in assay [9]; 18.1% in [10]; 45.9% in assay [11]; -70.1% (active) in assay [12]. In addition, the growth in [13] is 33.8%; in [14], 2.37% (active); in [15], -10.1% (active); in [16], 97.7%; in [17], 96.3%.
Take `COc1ccc(C2CC(c3cccc(Nc4ccnc5cc(Cl)ccc45)c3)=NN2C=O)cc1` (stereo not drawn): the growth in [1] is 21.5%; in assay [2], 35.1%; in assay [3] it was 45.3%; in [4] it was 61.7%; in assay [5], 19%; in assay [6], 32.7%. The growth in assay [7] is -22.7% (active); in assay [8] it was -3.1% (active); in assay [9], 8.68% (active); in [10], 43.5%; in [11], 30.9%; in assay [12] it was -36% (active). For the same compound, the growth in assay [13] was 18.7%; in assay [14], 22.4%; in assay [15], 7.09% (active); in assay [16], 35.4%; in assay [17], 23.1%.
For the compound `O=[N+]([O-])c1cnc(Sc2ccncn2)c([N+](=O)[O-])c1`, the growth is 67.4% in [1]; 97.3% in assay [2]; 102% in assay [3]; 97.8% in [4]; 97.2% in assay [5]; 117% in [6]. Besides, the growth is 55.1% in [7]; 97.8% in assay [8]; 107% in assay [9]; -31.7% (active) in assay [10]; 111% in assay [11]; 91.1% in [12]. Moreover, the growth in assay [13] is 26.4%; in assay [14], 56.1%; in [15], -59% (active); in assay [16], 102%; in assay [17], 107%.
With `Clc1ccc2c(Nc3ccc4oc(NCCN5CCCC5)nc4c3)ccnc2c1`, the growth in assay [1] is 77%; in assay [2] it was 94.3%; in assay [3], 101%; in assay [4], 85.2%; in assay [5] it was 114%; in [6], 93.7%. Moreover, the growth in [7] was 82.7%; in assay [8] it was 97.1%; in assay [9], 101%; in [10], 91.9%; in assay [11], 95.1%; in [12] it was 101%. The growth in assay [13] is 78.4%; in assay [14] it was 68.9%; in assay [15], 55.7%; in assay [16], 76%; in [17] it was 81.7%.
As for `O=C1C(=O)c2ccc(Br)cc2-c2cc(Br)ccc21`, the growth is 25.9% in assay [1]; -1.14% (active) in assay [2]; 113% in assay [3]; -99% (active) in assay [4]; 81% in assay [5]; 68.7% in assay [6]. Also, the growth is -48.6% (active) in assay [7]; 86.4% in assay [8]; -29.2% (active) in assay [9]; 20% in [10]; 63% in assay [11]; 20.5% in assay [12]. Further, the growth is -1.44% (active) in [13]; 0.468% (active) in assay [14]; -71.9% (active) in [15]; 87% in [16]; 73.1% in [17].
As for `CCC1=C(c2ccc(OC)cc2)C(C)Oc2cc(OC(C)=O)ccc21` (stereo not drawn), the growth is 75.6% in assay [1]; 68.8% in [2]; 128% in [3]; 72.4% in assay [4]; 80.6% in [5]; 104% in assay [6]. Also, the growth is 86.9% in assay [7]; 83.5% in [8]; 75.6% in assay [9]; 65.4% in assay [10]; 95.4% in assay [11]; 40.7% in [12]. The growth in [13] is 90.5%; in [14], 82.4%; in assay [15], 74.5%; in [16], 107%; in assay [17], 77.7%.
`Cc1cc(C)n2nc(SCC(=O)Nc3sc4c(c3C(N)=O)CCC4)nc2n1`: the growth in assay [1] was 148%; in [2], 112%; in assay [3] it was 97.1%; in [4], 122%; in [5], 118%; in assay [6] it was -2.56% (active). Moreover, the growth in assay [7] is 123%; in assay [8], 121%; in [9] it was 102%; in assay [10] it was 109%; in [11] it was 99.6%; in [12], 108%. Moreover, the growth in assay [13] is 100%; in assay [14], 107%; in assay [15], 97.2%; in [16], 118%; in [17], 114%.
`CC(CCC(=O)O)(NC(=O)c1ccc([N+](=O)[O-])cc1)C(=O)O` (stereo not drawn): the growth in [1] is 116%; in [2], 102%; in [3] it was 118%; in assay [4], 111%; in assay [5], 96%; in assay [6], 115%. The growth was 108% in [7]; 105% in assay [8]; 108% in assay [9]; 93.7% in [10]; 114% in assay [11]; 105% in assay [12]. Also, the growth was 103% in [13]; 107% in [14]; 98.9% in assay [15]; 90.4% in assay [16]; 99.3% in assay [17].
For `COc1cc(OC)c2sc(-c3ccc(-n4cncc4-c4ccc(N)cc4)cc3)nc2c1`, the growth in assay [1] was 64%; in assay [2], 77.4%; in [3], 100%; in assay [4], 63.1%; in assay [5], 120%; in [6] it was 104%. Further, the growth in assay [7] is 77.6%; in assay [8] it was 103%; in [9], 68.9%; in assay [10] it was 60.6%; in assay [11] it was 82.4%; in assay [12], 62.9%. The growth is 91.2% in [13]; 63.4% in assay [14]; 70.2% in assay [15]; 96.2% in assay [16]; 64.1% in assay [17].

These data come from PubChem BioAssay (NCI).
